The list is not random: actives were taken first. Their share in the collection is about 4.3%.
dFosB act = activators of mouse delta FosB homodimer | P13346 | purified delta FosB, TAMRA-CDK5 oligo fluorescence polarization; percent of positive-control signal above neutral wells | activation, % at 25 µM | 0.99% of 340,000 active | AID 493131;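 active means mean activation above about 17%, with every replicate also reaching it, limit read from the data, passing the limit was not always enough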
Target sequence (P13346 whole entry, looked up): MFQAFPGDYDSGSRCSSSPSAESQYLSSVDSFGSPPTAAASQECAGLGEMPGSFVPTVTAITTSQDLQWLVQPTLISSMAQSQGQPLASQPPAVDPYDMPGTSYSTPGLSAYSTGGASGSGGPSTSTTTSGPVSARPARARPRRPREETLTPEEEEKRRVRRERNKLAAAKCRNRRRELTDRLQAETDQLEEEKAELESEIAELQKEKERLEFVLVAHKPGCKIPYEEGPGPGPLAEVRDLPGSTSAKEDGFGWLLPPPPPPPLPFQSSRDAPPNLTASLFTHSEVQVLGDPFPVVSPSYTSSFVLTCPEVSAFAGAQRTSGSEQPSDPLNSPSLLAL
CR mimetic SO = yeast age-related superoxide inhibition as caloric restriction mimetic | S. cerevisiae aged cells, superoxide DHE fluorescence; hits give low values | superoxide response (% of plate mean), % at 10 µM | 0.18% of 330,000 active | AID 2690;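 active means superoxide response under a set limit, about three screen SD below normal, cut at about 65% in these data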;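 further: yeast aged for seven days with compound at 30 °C before DHE staining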
NR3A LBD binder = NR3A (human) ligand-binding domain modulation; AID 1259313; 2.5% of 340,000 active; NR3A LBD differential scanning fluorimetry, Tm shift; 0% = protein alone, 100% = glycine-bound protein; Tm shift relative to glycine control, % at 25 µM;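 active means melting temperature shift of at least 10% of the positive control shift, at one fixed dose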
NALP1 yeast inh = blocks the NALP1 inflammasome reconstituted in yeast; inhibition, % at 10 µM; 0.61% of 280,000 active; AID 2071; S. cerevisiae NALP1/ASC/caspase-1 growth, X-gal OD620, 72 h; in the data active means inhibition mostly above about 24%, no sharp cut-off; inactive means mostly below about 32%
UBC13 polyUb = blocks human UBC13 polyubiquitin chain formation. 0.47% of 330,000 active. inhibition, % at 20 µM. AID 485273. P61088. TR-FRET; in the data active means inhibition above about 45%, passing the limit was not always enough
Target sequence (P61088 whole entry, looked up): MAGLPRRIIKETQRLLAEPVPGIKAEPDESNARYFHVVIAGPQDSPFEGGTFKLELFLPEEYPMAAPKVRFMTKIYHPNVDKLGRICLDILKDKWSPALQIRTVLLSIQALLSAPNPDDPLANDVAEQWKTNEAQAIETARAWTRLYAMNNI
Each line names hits and unclear results; the compound was inactive in the other large screens.

Nc1ncnc2c1ncn2[C@@H]1O[C@H](CNC(=O)[C@@H]2CCN2)[C@@H](O)[C@H]1O	NR3A LBD binder 15 (no result: NALP1 yeast inh, UBC13 polyUb)
COc1nc(Nc2ccc([N+](=O)[O-])cc2)nc(NC2CCCCC2)n1	dFosB act 29
O=C(C1CCC1)N1CCN(S(=O)(=O)c2ccc(Br)cc2Cl)CC1	none (no result: NALP1 yeast inh)
CC(C)(C)n1cnc2cc(NS(=O)(=O)c3ccccc3)ccc21	NR3A LBD binder 15
COc1ccc(/C=N/NC(=O)c2nn(C)cc2Br)cc1CSCc1ccco1	none
Cc1cccc(C(=O)NCC(=O)N2CCC2)c1	none (no result: NALP1 yeast inh)
CN(C(=O)CN1C(=O)c2cccc(N)c2C1=O)C1CCCCC1	none (no result: NALP1 yeast inh)
COc1ccc(NS(=O)(=O)c2ccc(N/N=C(\C)c3ccncc3)c([N+](=O)[O-])c2)cc1	NR3A LBD binder 21.3
Fc1cccc(CCN2CCNC[C@H]2Cc2cccc3ccccc23)c1	none (no result: NALP1 yeast inh)
O=C(NNC(=S)Nc1ccc(Cl)cc1Cl)c1ccc(N2CCOCC2)c([N+](=O)[O-])c1	NR3A LBD binder 24
CCOC(=O)c1c(C)[nH]c(C(=O)OCC(=O)Nc2ccc(OC)c(Cl)c2)c1C	dFosB act 140
NC(=S)N/N=C/c1ccccc1OCCSc1ccc(Cl)cc1	none
Cc1cc(C)cc(OCCCCn2cncn2)c1	none
O=C(c1ccc(N2CCOCC2)c([N+](=O)[O-])c1)N1CCCCC1	none
CC(C)(C)c1nc2c(C#N)c(-c3ccc(Cl)cc3)ccn2n1	NALP1 yeast inh 38
CCNS(=O)(=O)c1ccc(NC(=O)Nc2cc(C)ccc2OC)cc1	NR3A LBD binder 20
COc1cc(/C=N/Nc2nc(Nc3ccccc3)nc(-n3nc(C)cc3C)n2)cc(OC)c1OC	dFosB act inconclusive
CCOc1ccc(CNC(=S)N/N=C\c2ccc([N+](=O)[O-])cc2)cc1	NR3A LBD binder 24 (no result: NALP1 yeast inh)
O=C(Nc1cccc(-c2csc(Nc3ccc(Cl)cc3)n2)c1)c1cc([N+](=O)[O-])cc(C(F)(F)F)c1	NR3A LBD binder 20 (no result: NALP1 yeast inh)
C#CCOCCOCCOCCNc1nc(N2CCN(C(=O)CCCCCCCCCCNC(=O)Cn3cc(C[C@@H](C)O)nn3)CC2)nc(N2CCN(C(=O)CCCCCCCCCCNC(=O)[C@@H]([C@H](C)O)n3cc(C)nn3)CC2)n1	none (no result: NALP1 yeast inh)
Cc1ccc(C(=O)NC(C)C2CCCO2)o1 (stereo unspecified)	none
Cc1cc(NC(=O)CN2C(=O)NC(CC(C)C)C2=O)ccc1Br (stereo unspecified)	NR3A LBD binder 28.9 (no result: NALP1 yeast inh)
COc1ccc(NC(=O)O/N=C/c2ccccc2)cc1	dFosB act 16
Oc1ccc(-c2csc(Nc3ccc4c(c3)OCO4)n2)c(O)c1	none (no result: CR mimetic SO, NALP1 yeast inh, UBC13 polyUb)
CC(C)(C)CC(=O)Nc1cc2c3c(c1)CCC(=O)N3CCC2	none
CCOC(=O)c1sc(NC(=O)C2CC(=O)N(c3ccc(OCC)cc3)C2)nc1C (stereo unspecified)	none
Cc1cc(C)c(NC(=O)CN(C)CC(=O)N(C)CC(=O)Nc2c(Cl)cccc2Cl)c(C)c1	none (no result: NALP1 yeast inh)
COc1ccc(C(=O)NC2CCC(O)CC2)cc1S(=O)(=O)NCc1ccc(Cl)cc1 (stereo unspecified)	none (no result: NALP1 yeast inh)
c1coc(CNC2CCCCCCC2)c1	NR3A LBD binder 11
Cc1ccc(C(=O)ONc2ccc(N=NC(=O)c3ccccc3O)cc2)cc1	NALP1 yeast inh 42
CCOc1ccc(OCC(=O)Nc2ccc(N3CCCCC3)cc2)cc1	none
COc1ccccc1Nc1nc(C)c(C(=O)Nc2ccccc2)s1	NR3A LBD binder 25
CC1=CC(C)(C)N(C(=O)CCl)c2ccccc21	NALP1 yeast inh 28
c1coc(-c2nnc(-c3ccco3)nn2)c1	none
Cc1ccc(S(=O)(=O)c2c(N)n(NC(=O)c3ccccc3C)c3nc4ccccc4nc23)cc1	dFosB act inconclusive, NR3A LBD binder 11
COc1ccc(Oc2c(OC)cc([N+](=O)[O-])c3ncccc23)cc1	none (no result: CR mimetic SO, NALP1 yeast inh, UBC13 polyUb)
Cc1cccc(NC(=O)Nc2ccc3c(c2)CCC3)c1	NR3A LBD binder 16
O=C(Nc1ccc(OC(F)F)c(Cl)c1)c1ccccn1	none
CNS(=O)(=O)c1cccc(C(=O)OCc2csc(-c3ccccc3)n2)c1	none
COc1cc([C@H]2Oc3c(OC)cc(CCCO[C@@H]4O[C@H](CO)[C@@H](O)[C@H](O)[C@H]4O)cc3[C@@H]2CO)ccc1O	none (no result: NALP1 yeast inh)
C=CCN1CCOc2ccc(C)cc2S1(=O)=O	NR3A LBD binder 10 (no result: CR mimetic SO, NALP1 yeast inh, UBC13 polyUb)
Cc1ccc(C(=O)OCC(=O)NC(C)C)cc1S(=O)(=O)N1CCOCC1	NALP1 yeast inh 23.8
CCCCCCC(NC(=O)c1ccc(C)cc1)C(=O)O (stereo unspecified)	none (no result: NALP1 yeast inh, UBC13 polyUb)
COCCn1c(SCC(=O)NCCCN2CCCC2=O)nc2sc3c(c2c1=O)CCCC3	none (no result: CR mimetic SO, NALP1 yeast inh, UBC13 polyUb)
Fc1ccccc1-c1ccc(/C=N/Nc2nc3ccccc3[nH]2)o1	dFosB act 22, NR3A LBD binder 21
Oc1c(Br)cc(Br)cc1CNc1nccs1	none
COc1ccccc1NS(=O)(=O)c1cc(N)ccc1N1CCCCC1	NR3A LBD binder 33
COc1ccccc1OCC(O)Cn1nc(C)cc1C (stereo unspecified)	none (no result: NALP1 yeast inh)
Cc1ccc2c(c1)c1c3n2CCN(C(=O)CN2CCN(C)CC2)C3CCC1 (stereo unspecified)	none
CCC(=O)Nc1ccc(N2CCCCC2)cc1	NALP1 yeast inh 40
OCCN1CCN(CC(O)COCc2ccc3c(c2)OCO3)CC1 (stereo unspecified)	NR3A LBD binder 11
COc1ccc2oc(C(=O)OCC(=O)NCc3ccco3)c(C)c2c1	none (no result: NALP1 yeast inh)
NC(=O)CCCn1c(C(=O)c2ccc(Cl)cc2)c2ccc([N+](=O)[O-])cc2[n+]1[O-]	none (no result: NALP1 yeast inh)
O=C(CNc1cccc(C(F)(F)F)c1)N/N=C/c1cn(-c2ccccc2)nc1-c1ccccc1	NR3A LBD binder 34.3
O=C1C=CC(=O)N1c1ccc(OC(F)F)cc1	NALP1 yeast inh 111.8 (no result: UBC13 polyUb)
C#CCOCCOCCOCCNc1nc(N2CCN(C(=O)Cn3cc(CCCCN)nn3)CC2)nc(N2CCN(C(=O)Cn3cc(CC(C)O)nn3)CC2)n1 (stereo unspecified)	none
COc1ccc(OCC(=O)Nc2ccc(N3CCN(C(=O)c4ccccc4C)CC3)cc2)cc1	NR3A LBD binder 18

Screening data: PubChem, several laboratories
